Assay in all cases: DAPPL (digital affinity profiling via proximity ligation, sequencing); 10 mM Tris-HCl pH 7.5, 50 mM NaCl, 1 mM DTT, 4% glycerol, room temperature, 30 min; GST-TFs on glutathione beads, 16-mer random dsDNA library, 0.1% formaldehyde crosslink after washing; high values mean tight binding
The target in test [1] is T1, FLI1 (Homo sapiens, UniProt Q01543 1-452).
T1 sequence: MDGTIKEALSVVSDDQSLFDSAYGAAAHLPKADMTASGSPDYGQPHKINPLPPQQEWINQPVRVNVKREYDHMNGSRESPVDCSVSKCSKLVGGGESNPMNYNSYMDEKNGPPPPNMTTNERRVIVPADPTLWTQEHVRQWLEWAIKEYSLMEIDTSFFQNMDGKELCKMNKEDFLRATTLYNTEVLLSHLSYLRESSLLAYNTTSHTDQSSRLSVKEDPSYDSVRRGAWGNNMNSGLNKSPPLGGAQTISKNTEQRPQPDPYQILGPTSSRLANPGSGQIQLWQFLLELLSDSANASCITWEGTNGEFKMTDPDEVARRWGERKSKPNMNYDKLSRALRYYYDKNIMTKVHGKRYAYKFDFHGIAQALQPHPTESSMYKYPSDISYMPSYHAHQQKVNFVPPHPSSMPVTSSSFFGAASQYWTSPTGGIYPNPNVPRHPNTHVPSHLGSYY
The settings on record: protein: recombinant; tags: N-terminal GST; dsDNA, one strand shown. A digest of the protocol: (§1)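 Binding signal is defined as a hexamer's read frequency for one factor over its frequency for the tag-only sample. To obtain reads, GST-fused human transcription factors were expressed in yeast, captured on glutathione beads, barcoded with DNA and pooled with that sample. Pools met 200 nmole of a 16-mer random double-stranded DNA library in Tris/NaCl/DTT/glycerol buffer for 30 min at room temperature before washing, 0.1% formaldehyde crosslinking, proximity ligation (BsaI/T4 ligase, 1 h, 37 °C), PCR and Illumina NextSeq500 sequencing.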

Test [2] has as its target T2, ELK1 (Homo sapiens, UniProt P19419 1-428).
T2 sequence: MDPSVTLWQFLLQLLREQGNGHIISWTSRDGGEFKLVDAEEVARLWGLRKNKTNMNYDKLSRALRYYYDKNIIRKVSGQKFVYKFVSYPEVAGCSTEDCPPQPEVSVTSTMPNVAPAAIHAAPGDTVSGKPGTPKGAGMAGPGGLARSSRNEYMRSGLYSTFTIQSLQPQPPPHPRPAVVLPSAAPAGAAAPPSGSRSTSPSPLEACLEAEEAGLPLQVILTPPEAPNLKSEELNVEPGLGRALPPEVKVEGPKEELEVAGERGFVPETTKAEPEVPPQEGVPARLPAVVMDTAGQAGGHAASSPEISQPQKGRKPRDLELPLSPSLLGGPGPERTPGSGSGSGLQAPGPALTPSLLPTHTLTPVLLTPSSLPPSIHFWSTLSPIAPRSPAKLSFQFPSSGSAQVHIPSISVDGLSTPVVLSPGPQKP
Conditions: protein: recombinant; tags: N-terminal GST; dsDNA, one strand shown. The method in brief:
as §1

The target in test [3] is T3, GABPA (Homo sapiens, UniProt Q06546 1-454).
T3 sequence: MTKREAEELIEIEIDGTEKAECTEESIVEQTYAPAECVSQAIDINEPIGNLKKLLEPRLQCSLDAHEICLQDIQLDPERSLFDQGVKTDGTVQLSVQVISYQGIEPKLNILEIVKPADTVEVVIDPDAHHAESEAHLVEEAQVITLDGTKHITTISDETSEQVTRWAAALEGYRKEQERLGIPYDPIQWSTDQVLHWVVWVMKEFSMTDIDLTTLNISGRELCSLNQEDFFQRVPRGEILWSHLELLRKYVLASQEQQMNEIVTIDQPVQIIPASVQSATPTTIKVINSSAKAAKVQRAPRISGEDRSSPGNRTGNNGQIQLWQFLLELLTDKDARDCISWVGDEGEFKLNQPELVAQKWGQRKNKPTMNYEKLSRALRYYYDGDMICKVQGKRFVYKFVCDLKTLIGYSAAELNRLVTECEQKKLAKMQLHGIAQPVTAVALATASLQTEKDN
The settings on record: protein: recombinant; tags: N-terminal GST; dsDNA, one strand shown. A digest of the protocol: as §1

In test [4] the target is T4, ERG (Homo sapiens, UniProt P11308 1-479).
T4 sequence: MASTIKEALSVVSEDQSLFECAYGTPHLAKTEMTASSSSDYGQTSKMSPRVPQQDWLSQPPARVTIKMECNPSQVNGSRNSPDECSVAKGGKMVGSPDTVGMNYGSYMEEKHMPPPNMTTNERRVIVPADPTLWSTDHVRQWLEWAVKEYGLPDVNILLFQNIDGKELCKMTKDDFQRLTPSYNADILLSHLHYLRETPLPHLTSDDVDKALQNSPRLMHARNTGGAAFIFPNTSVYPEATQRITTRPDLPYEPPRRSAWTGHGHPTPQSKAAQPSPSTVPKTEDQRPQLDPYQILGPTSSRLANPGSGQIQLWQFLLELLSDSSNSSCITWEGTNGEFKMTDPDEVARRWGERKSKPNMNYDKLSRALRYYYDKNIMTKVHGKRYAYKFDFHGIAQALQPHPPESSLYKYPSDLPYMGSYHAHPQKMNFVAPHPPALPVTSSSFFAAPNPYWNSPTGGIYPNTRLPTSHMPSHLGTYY
The settings on record: protein: recombinant; tags: N-terminal GST; dsDNA, one strand shown. A digest of the protocol: as §1

The target of test [5] is ELF1 (Homo sapiens, UniProt P32519 1-619). The settings on record: protein: recombinant; tags: N-terminal GST; dsDNA, one strand shown. A digest of the protocol: as §1
Sequence of ELF1 (P32519 whole entry): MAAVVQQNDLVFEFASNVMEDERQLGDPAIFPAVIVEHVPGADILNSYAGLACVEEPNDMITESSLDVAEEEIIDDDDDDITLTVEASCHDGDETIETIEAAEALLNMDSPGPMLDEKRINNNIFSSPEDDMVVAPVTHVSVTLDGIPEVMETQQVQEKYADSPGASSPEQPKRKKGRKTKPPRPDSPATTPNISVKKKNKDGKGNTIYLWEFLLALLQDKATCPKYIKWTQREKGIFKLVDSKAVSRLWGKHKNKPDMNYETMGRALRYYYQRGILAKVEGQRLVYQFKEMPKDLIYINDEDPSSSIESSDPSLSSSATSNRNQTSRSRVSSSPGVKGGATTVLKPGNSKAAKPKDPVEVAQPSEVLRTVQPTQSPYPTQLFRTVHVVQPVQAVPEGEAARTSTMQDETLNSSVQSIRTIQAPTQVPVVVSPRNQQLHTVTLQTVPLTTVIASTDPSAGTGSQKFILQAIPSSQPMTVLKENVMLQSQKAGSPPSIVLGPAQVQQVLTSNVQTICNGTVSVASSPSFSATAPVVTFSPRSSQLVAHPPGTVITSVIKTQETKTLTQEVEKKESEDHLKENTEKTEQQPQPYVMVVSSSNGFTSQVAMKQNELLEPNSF
The target in test [6] is T5, EHF (Homo sapiens, UniProt Q9NZC4 1-300).
T5 sequence: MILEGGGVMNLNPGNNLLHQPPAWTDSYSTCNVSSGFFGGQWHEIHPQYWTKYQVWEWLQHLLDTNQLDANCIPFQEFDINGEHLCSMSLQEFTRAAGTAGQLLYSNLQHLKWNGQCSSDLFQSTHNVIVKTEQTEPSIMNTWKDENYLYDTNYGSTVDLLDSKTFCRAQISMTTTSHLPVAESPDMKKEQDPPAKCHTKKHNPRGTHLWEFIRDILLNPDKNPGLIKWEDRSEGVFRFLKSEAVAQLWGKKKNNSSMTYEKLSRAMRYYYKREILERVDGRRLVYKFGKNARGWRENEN
Conditions: protein: recombinant; tags: N-terminal GST; dsDNA, one strand shown. The method in brief: as §1

The target in test [7] is SPI1 (Homo sapiens, UniProt P17947 1-270). Conditions: protein: recombinant; tags: N-terminal GST; dsDNA, one strand shown. The method in brief: as §1
For test [8], the target named is SPIB (Homo sapiens, UniProt Q01892 1-262). The settings on record: protein: recombinant; tags: N-terminal GST; dsDNA, one strand shown. A digest of the protocol: as §1
Sequence of SPIB (Q01892 whole entry): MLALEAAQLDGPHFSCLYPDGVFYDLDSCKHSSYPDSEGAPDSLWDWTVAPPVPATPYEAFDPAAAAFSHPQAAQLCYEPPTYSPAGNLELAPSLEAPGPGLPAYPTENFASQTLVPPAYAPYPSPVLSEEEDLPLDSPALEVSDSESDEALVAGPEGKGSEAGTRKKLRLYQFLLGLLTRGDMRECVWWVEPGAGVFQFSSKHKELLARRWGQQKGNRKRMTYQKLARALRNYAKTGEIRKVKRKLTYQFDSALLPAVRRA
Test [9] concerns the target T6, ELK3 (Homo sapiens, UniProt P41970 1-407).
T6 sequence: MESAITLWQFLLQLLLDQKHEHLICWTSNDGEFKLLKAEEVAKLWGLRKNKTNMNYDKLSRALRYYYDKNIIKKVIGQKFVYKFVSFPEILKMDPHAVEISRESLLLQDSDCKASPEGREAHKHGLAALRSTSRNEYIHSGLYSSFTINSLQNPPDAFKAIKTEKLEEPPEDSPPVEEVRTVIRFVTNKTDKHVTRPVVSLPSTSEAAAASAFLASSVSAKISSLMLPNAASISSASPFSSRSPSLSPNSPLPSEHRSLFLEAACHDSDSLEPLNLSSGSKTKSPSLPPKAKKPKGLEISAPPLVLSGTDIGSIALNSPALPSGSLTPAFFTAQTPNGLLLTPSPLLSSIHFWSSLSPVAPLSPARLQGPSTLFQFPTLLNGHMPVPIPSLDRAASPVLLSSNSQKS
The settings on record: protein: recombinant; tags: N-terminal GST; dsDNA, one strand shown. A digest of the protocol:
as §1

The target of test [10] is T7, FEV (Homo sapiens, UniProt Q99581 1-238).
T7 sequence: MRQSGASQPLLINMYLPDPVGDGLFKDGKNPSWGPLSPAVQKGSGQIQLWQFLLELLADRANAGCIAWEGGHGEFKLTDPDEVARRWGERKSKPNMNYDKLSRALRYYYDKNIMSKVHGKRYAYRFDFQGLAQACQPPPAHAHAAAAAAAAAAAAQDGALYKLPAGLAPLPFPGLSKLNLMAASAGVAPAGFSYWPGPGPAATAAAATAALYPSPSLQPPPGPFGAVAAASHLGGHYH
The settings on record: protein: recombinant; tags: N-terminal GST; dsDNA, one strand shown. The method in brief: as §1

For test [11], the target named is ETV5 (Homo sapiens, UniProt P41161 1-510). The settings on record: protein: recombinant; tags: N-terminal GST; dsDNA, one strand shown. A digest of the protocol: as §1
Sequence of ETV5 (P41161 whole entry): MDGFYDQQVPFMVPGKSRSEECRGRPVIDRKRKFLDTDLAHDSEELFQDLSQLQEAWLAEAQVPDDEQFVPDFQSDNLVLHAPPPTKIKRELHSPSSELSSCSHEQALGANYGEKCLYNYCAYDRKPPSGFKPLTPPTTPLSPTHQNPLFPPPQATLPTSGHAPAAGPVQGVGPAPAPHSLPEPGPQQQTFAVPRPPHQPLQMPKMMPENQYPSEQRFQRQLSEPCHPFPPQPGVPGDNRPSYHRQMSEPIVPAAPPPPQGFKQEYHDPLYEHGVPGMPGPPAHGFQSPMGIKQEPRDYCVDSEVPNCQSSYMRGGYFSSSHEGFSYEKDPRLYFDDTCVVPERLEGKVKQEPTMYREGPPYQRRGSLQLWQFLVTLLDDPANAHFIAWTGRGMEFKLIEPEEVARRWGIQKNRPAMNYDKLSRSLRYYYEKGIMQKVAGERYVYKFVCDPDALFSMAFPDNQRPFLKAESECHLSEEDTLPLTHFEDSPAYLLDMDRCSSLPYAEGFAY
Test [12] has as its target HSF1 (Homo sapiens, UniProt Q00613 1-529). Conditions: protein: recombinant; tags: N-terminal GST; chain copies: 3; dsDNA, one strand shown. The method in brief: as §1
The target of test [13] is ELF4 (Homo sapiens, UniProt Q99607 1-663). Conditions: protein: recombinant; tags: N-terminal GST; dsDNA, one strand shown. A digest of the protocol:
as §1

Test [14] has as its target T8, ELK4 (Homo sapiens, UniProt P28324-2 1-405).
T8 sequence: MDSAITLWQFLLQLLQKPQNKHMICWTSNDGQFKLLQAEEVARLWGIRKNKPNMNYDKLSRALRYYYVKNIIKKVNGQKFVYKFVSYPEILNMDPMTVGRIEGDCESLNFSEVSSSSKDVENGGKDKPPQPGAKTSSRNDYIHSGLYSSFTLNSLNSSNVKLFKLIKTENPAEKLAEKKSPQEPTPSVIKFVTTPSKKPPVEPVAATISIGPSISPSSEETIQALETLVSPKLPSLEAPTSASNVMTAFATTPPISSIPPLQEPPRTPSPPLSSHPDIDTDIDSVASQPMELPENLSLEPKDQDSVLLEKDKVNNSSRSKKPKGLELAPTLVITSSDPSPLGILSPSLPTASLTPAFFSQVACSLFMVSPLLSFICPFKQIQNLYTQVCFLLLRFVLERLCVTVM
The settings on record: protein: recombinant; tags: N-terminal GST; dsDNA, one strand shown. A digest of the protocol: as §1

The target of test [15] is T9, ETV2 (Homo sapiens, UniProt O00321 1-342).
T9 sequence: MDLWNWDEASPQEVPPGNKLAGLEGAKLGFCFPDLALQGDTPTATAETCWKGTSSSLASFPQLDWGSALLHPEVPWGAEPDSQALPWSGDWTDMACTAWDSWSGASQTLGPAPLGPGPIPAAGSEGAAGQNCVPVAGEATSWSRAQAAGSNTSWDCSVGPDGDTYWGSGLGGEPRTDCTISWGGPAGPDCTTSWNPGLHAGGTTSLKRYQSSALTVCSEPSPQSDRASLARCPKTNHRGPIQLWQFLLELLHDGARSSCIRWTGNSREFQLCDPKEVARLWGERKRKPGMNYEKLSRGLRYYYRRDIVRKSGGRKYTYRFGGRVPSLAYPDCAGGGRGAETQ
The settings on record: protein: recombinant; tags: N-terminal GST; dsDNA, one strand shown. The method in brief: as §1

Test [16] addresses T10, ELF3 (Homo sapiens, UniProt P78545 1-371).
T10 sequence: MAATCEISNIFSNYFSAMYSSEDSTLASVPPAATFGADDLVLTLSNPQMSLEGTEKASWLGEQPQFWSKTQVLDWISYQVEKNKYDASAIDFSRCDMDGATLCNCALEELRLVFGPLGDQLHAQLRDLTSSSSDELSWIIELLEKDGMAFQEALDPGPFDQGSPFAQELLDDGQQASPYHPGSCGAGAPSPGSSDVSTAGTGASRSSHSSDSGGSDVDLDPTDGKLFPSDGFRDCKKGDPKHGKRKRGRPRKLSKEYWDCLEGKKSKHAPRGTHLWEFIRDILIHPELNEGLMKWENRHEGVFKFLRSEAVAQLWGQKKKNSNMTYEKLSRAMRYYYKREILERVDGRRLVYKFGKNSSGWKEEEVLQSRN
Conditions: protein: recombinant; tags: N-terminal GST; dsDNA, one strand shown. A digest of the protocol:
as §1

The target of test [17] is CRX (Homo sapiens, UniProt O43186 1-299). Conditions: protein: recombinant; tags: N-terminal GST; dsDNA, one strand shown. The method in brief: as §1
Sequence of CRX (O43186 whole entry): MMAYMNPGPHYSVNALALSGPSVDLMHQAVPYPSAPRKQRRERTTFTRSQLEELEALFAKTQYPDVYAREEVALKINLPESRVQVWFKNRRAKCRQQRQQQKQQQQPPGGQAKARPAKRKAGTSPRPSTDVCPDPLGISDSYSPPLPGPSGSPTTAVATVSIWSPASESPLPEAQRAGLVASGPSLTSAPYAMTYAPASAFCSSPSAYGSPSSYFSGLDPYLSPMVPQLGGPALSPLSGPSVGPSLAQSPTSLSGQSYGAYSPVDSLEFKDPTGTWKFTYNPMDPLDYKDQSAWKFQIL
In test [18] the target is ETV1 (Homo sapiens, UniProt P50549 1-477). Conditions: protein: recombinant; tags: N-terminal GST; dsDNA, one strand shown. The method in brief: as §1
Sequence of ETV1 (P50549 whole entry): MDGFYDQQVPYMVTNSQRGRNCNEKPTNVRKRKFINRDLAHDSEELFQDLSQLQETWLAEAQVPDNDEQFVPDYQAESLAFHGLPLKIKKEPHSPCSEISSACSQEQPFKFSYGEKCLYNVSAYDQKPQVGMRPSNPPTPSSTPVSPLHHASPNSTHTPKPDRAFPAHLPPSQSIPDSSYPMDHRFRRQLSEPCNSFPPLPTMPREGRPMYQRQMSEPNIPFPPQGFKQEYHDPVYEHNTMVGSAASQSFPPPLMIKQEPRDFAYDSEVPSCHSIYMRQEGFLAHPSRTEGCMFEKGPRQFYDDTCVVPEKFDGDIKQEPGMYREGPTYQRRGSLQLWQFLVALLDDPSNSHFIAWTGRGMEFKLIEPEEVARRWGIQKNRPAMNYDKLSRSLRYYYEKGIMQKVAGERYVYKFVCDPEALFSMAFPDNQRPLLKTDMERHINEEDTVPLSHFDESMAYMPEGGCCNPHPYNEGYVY

Sequence of ELF4 (Q99607 whole entry): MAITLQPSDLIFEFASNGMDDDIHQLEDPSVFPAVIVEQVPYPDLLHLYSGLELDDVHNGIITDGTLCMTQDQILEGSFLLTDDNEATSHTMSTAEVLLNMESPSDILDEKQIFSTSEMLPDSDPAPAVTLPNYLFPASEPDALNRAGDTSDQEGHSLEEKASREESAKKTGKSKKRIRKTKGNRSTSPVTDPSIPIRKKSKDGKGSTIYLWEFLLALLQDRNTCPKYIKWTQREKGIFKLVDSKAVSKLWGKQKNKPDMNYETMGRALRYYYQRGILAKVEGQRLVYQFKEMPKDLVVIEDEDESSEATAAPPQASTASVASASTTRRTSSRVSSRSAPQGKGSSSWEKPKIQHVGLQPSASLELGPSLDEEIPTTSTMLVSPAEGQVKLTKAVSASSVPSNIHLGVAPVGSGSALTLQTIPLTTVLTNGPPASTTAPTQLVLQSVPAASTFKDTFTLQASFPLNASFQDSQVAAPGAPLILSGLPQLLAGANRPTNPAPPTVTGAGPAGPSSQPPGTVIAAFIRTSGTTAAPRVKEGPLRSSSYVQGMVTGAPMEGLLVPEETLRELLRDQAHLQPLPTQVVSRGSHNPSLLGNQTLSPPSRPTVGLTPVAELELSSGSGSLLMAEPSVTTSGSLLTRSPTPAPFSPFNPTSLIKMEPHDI
Sequence of HSF1 (Q00613 whole entry): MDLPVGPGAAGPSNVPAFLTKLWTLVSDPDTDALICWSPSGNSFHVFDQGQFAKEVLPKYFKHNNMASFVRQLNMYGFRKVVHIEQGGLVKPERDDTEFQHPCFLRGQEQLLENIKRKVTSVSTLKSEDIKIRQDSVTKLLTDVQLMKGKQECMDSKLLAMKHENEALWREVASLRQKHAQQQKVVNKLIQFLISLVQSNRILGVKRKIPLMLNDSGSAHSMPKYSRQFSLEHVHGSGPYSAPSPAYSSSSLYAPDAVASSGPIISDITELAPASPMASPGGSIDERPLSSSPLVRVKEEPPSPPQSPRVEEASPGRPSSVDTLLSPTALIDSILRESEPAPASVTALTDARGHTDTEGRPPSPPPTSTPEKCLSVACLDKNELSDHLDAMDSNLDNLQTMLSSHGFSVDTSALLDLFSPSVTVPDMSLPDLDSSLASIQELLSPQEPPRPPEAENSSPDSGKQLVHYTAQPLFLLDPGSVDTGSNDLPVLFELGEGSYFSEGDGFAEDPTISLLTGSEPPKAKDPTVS

Turning to CTATAG, the binding signal is 1.09 fold enrichment (6-mer frequency, TF over GST control) in [1]; 1.05 fold enrichment (6-mer frequency, TF over GST control) in test [2]; 1.11 fold enrichment (6-mer frequency, TF over GST control) in [3]; 1.01 fold enrichment (6-mer frequency, TF over GST control) in [4]; 1.09 fold enrichment (6-mer frequency, TF over GST control) in [5]; 1.03 fold enrichment (6-mer frequency, TF over GST control) in test [6]. Moreover, the binding signal in test [7] was 1.08 fold enrichment (6-mer frequency, TF over GST control); in test [8], 1.07 fold enrichment (6-mer frequency, TF over GST control); in test [9], 1.08 fold enrichment (6-mer frequency, TF over GST control); in test [10], 1.04 fold enrichment (6-mer frequency, TF over GST control); in test [11] it was 1.1 fold enrichment (6-mer frequency, TF over GST control); in test [12], 1.03 fold enrichment (6-mer frequency, TF over GST control). Moreover, the binding signal was 1.02 fold enrichment (6-mer frequency, TF over GST control) in test [13]; 1.14 fold enrichment (6-mer frequency, TF over GST control) in test [14]; 1.27 fold enrichment (6-mer frequency, TF over GST control) in test [15]; 1.04 fold enrichment (6-mer frequency, TF over GST control) in [16]; 1.05 fold enrichment (6-mer frequency, TF over GST control) in test [17]; 1.01 fold enrichment (6-mer frequency, TF over GST control) in [18].

The record behind these values is article PMC7862700, “An all-to-all approach to the identification of sequence-specific readers for epigenetic DNA modifications on cytosine”.
